# The whole screen tested about 360,000 compounds, of which about 300 (0.083%) were called active. Rule as the data show it: active = activation above about 40%; inconclusive = between about 15% and that limit; inactive = weaker than that. The sample as a whole holds a higher share of actives than the screen did.
# Target: D(2) dopamine receptor (Homo sapiens) (UniProt P14416)
# Assay: Beta-Arrestin HTS for Positive Allosteric Modulators of the Human D2 Dopamine Receptor: Agonists
# Conditions: DiscoveRx PathHunter D2 beta-arrestin, luminescence, 90 min; active compounds read high; 100% = 57 uM dopamine signal
# Excerpt: There is great interest in identifying small molecule ligands for G-protein coupled receptors (GPCRs) as nearly 50% of all FDA-approved drugs target these important receptor proteins. […] Amongst the dopamine receptors (DARs), the D2 is arguably one of the most validated drug targets in neurology and psychiatry. For instance, all receptor-based antiparkinsonian drugs primarily work via stimulating the D2 DAR, whereas all FDA-approved antipsychotic agents are antagonists of this receptor. The D2 DAR is also therapeutically targeted in other disorders such as restless legs syndrome, tardive dyskinesia, Tourette's syndrome, and hyperprolactinemia.
# To this end, a miniaturized qHTS screen was developed to be screened against the Molecular Libraries Small Molecule Repository (MLSMR). This assay seeks to identify agonists against the D2 DAR.
# NIH Molecular Libraries Probe Production Network [MLPCN]
# NIH Chemical Genomics Center [NCGC]
# PI Name: David Sibley, National Institutes of Neurological Disorders and Stroke
# DiscoveRx D2 cells were thawed from frozen stock and seeded at 2,100 cells/ 3 uL/well media (DiscoveRx Plating Reagent 2) with MultiDrop Combi dispenser (Thermo Scientific, Logan, UT) onto white tissue culture treated 1536-well Aurora plates (Brooks Automation, Chelmsford, MA) and allowed to attach overnight at 37 deg C, 5% CO2. Next, 23 nL/well of compound solutions in DMSO were added with a pintool transfer (Kalypsis, San Diego, CA). As the positive control, 1 uL/well dopamine (EC100, 57 uM final concentration) diluted in buffer (HBSS + 10 mM HEPES + SMB + 0.1% Tween-20) was dispensed to 1 column of each plate. The rest of the plate was dispensed with buffer only, 1 uL/well as well. The cells were stimulated by compounds or dopamine control for 90 minutes at 37 deg C, 5% CO2, after which 1.5 ul/well of DiscoveRx detection reagent was added with BioRAPTR FRD dispenser. The detection reagent was prepared by mixing of Galacton Star Substrate, Emerald II solution and PathHunter buffer (supplied by the assay kit) together at 1:5:19 proportion accordingly just prior to dispensing. The plates were incubated at ambient temperature for 1 hour and then the luminescent signal was read on ViewLux plate reader (PerkinElmer, Waltham, MA).
# D(2) dopamine receptor (Homo sapiens), sequence (P14416 whole entry, looked up): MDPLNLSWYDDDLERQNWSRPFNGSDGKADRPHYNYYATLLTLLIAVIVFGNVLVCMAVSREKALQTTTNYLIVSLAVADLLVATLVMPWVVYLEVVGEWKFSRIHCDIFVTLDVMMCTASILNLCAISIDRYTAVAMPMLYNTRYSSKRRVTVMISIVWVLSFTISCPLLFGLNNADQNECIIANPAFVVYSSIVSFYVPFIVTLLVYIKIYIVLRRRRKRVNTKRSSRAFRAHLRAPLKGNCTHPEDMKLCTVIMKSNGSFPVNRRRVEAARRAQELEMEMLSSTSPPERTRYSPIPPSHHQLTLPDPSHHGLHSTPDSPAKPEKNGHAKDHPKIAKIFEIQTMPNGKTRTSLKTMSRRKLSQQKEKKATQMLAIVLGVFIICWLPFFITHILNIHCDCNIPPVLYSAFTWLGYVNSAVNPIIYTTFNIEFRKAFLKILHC
row,Compound,activation
1,O=C(CN1CCN(S(=O)(=O)c2ccc3ccccc3c2)CC1)NC(=O)NC1CCCCC1,-2.7% (inactive)
2,COc1ccc(CCn2c(NCCCN3CCOCC3)nc3c2c(=O)[nH]c(=O)n3C)cc1,0.498% (inactive)
3,COc1cccc(-c2cnc3c(NC(C)=O)cc(-c4cc(F)ccc4OC)cn23)c1,2.15% (inactive)
4,CCC(=NC1CC(C)(C)NC(C)(C)C1)C1=C(O)CC(C)(C)CC1=O,0.839% (inactive)
5,Cc1ccc(N=C2NC(=O)c3cccc([N+](=O)[O-])c32)cc1,1.24% (inactive)
6,C/C=C/C(=O)Nc1nnc(C(C)C)s1,-0.338% (inactive)
7,COCCNc1nc(NCc2ccc(NC(C)=O)cc2)c2sccc2n1,67.7% (active)
8,O=C1/C(=C\c2ccc([N+](=O)[O-])cc2)CS(=O)(=O)C/C1=C/c1ccc([N+](=O)[O-])cc1,-8.23% (inactive)
9,COc1ccc(-c2cc(C(=O)N3CCN(Cc4ccc5c(c4)OCO5)CC3)on2)cc1OC,-0.403% (inactive)
10,CCn1c(SCC(=O)Nc2cccc(F)c2)nnc1-c1cc2cc(Br)ccc2o1,0.906% (inactive)
11,CC(C)(C)C(=O)OCc1nc(-c2ccc(O)c(O)c2)cs1,78% (active)
12,Cc1ccc(-c2csc(C(C#N)=C(O)CN3CCN(C(=O)c4ccco4)CC3)n2)cc1,9.93% (inactive)
13,CCOc1ccc(CN2CCC(n3nccc3NC(=O)C3CC3)CC2)cc1CO,4.34% (inactive)
14,COC(C[C@H](O)CC(=O)COCc1ccccc1)OC,0.157% (inactive)
15,CCC(=O)N1c2ccc(S(=O)(=O)NCc3ccco3)cc2CC1C (stereo not given),4.56% (inactive)
16,COc1cccc(C(NC(C)=O)c2nc(-c3ccccc3OC)cs2)c1 (stereo not given),-6.01% (inactive)
17,O=C(NCc1ccco1)c1ccc(NS(=O)(=O)c2cccc([N+](=O)[O-])c2)cc1,2.68% (inactive)
18,O=C(CSc1nnc2n1CCCN2)c1ccccc1,1.27% (inactive)
19,COc1ccc([N+](=O)[O-])cc1NC(=O)c1ccc(N(Cc2ccccc2C)S(C)(=O)=O)cc1,1.42% (inactive)
20,CN(C)C(=O)c1nc2ccc(Cl)cn2c1CN1CCN(c2ncccn2)CC1,-28.2% (inactive)
21,CNc1cncc(-c2cccc(C(=O)N3CCOCC3)c2)n1,-3.27% (inactive)
22,NC(=O)C(Cc1ccccc1)NC(=O)C12CC3CC(CC(C3)C1)C2 (stereo not given),-2.84% (inactive)
23,Cc1ccc2cccc(S(=O)(=O)N3CCN(c4ccccc4F)CC3)c2n1,1.48% (inactive)

row,Compound,activation
1,O=C1CCC(C(=O)Nc2ccc(OC(F)F)cc2)N1 (stereo not given),-0.767% (inactive)
2,Cc1ccccc1Nc1scc(-c2ccc(Br)cc2)[n+]1-c1ccccc1C,-4.78% (inactive)
3,COc1cc(C(=S)N2CCOCC2)cc(OC)c1OC(=O)c1ccc([N+](=O)[O-])cc1[N+](=O)[O-],48% (active)
4,CCOc1ccc(NC(=O)CN(C)C(=O)c2c(C)noc2C)cc1OCC,-1.71% (inactive)
5,CCn1cc(CNC(=O)c2cc([N+](=O)[O-])c(C)c([N+](=O)[O-])c2)cn1,1.34% (inactive)
6,CCOc1cc(CN2CCCC(CO)(Cc3ccc(F)cc3F)C2)ccc1OC (stereo not given),-5.13% (inactive)
7,Cn1nc(C(F)(F)F)c(C(=O)Nc2cccc(C(F)(F)F)c2)c1SCc1ccc(Cl)cc1,2.52% (inactive)
8,CON(C)S(=O)(=O)c1ccc2c(c1)NC(=O)C1CCCN21 (stereo not given),-0.103% (inactive)
9,COc1cccc(C(O)c2ncc(-c3ccc4ccccc4c3)[nH]2)c1 (stereo not given),-2.42% (inactive)
10,O=C(NNc1nc(N2CCCC2)nc(N2CCCC2)n1)c1ccccc1,1.25% (inactive)
11,O=C(NC1CCCCC1)C1CC(=O)N(CCc2ccccc2)C1 (stereo not given),-0.239% (inactive)
12,O=C(CS(=O)(=O)c1cn(Cc2ccc(Cl)cc2)c2ccccc12)N1CCOCC1,-7.71% (inactive)
13,OCCN1CCN(c2ncnc3c2ncn3[C@H]2CN(Cc3ccco3)C[C@@H](CO)O2)CC1,2.19% (inactive)
14,COc1ccc(C(=O)NCC2CCCO2)cc1S(=O)(=O)NCc1ccc(Cl)cc1 (stereo not given),0.708% (inactive)
15,CC(=O)N1C[C@@H](CO)[C@@H](N(C)C(=O)c2ccco2)C[C@H]1c1ccccc1,-6.66% (inactive)
16,COC(=O)c1cc(CNC(=O)CC(C)c2ccccc2)ccc1OC (stereo not given),-6.11% (inactive)
17,O=C(CSc1ccccn1)Nc1nc2c(ccc3ccccc32)s1,-0.569% (inactive)
18,CC(=O)NN=C(C)c1ccc(NC(=O)C2CC2)cc1,-2.2% (inactive)
19,COc1ccc(-c2ccc3nnc(SCC(=O)Nc4ccc(NC(C)=O)cc4)n3n2)cc1,0.231% (inactive)
20,CCC(C(=O)NC1CCCCC1)N(C(=O)c1snc(C(N)=O)c1N)c1ccc(OC)cc1OC (stereo not given),-1.51% (inactive)
21,O=C(CC1SC(=Nc2ccccc2)N(Cc2ccccn2)C1=O)Nc1cccc(Cl)c1 (stereo not given),0.599% (inactive)
22,Cc1cccc(NC(=O)c2ccc(OCC(=O)NCc3ccccc3)cc2)c1C,-2.68% (inactive)
23,COc1ccc(N(CC(=O)NC2CCCC2)C(=O)CS(=O)CC(=O)Nc2ccc3c(c2)OCO3)cc1 (stereo not given),-1.02% (inactive)

row,Compound,activation
1,COc1cc(C(=S)N2CCOCC2)cc(OC)c1OC(=O)c1cc([N+](=O)[O-])c(C)c([N+](=O)[O-])c1,4.7% (inactive)
2,O=C1CCCN1C(=O)COc1ccc([N+](=O)[O-])cc1,-5.83% (inactive)
3,CSCCC(NC(=O)COc1ccccc1)C(=O)N(C)CC(=O)Nc1ccc(C)cc1 (stereo not given),-3.34% (inactive)
4,CCC(C)NC(=O)Cn1nc(C(F)(F)F)c2c1CCC2 (stereo not given),1.68% (inactive)
5,O=C(c1ccco1)N1CCN(C(=S)Nc2cc(F)cc(F)c2)CC1,0.341% (inactive)
6,CN(C)c1ccc(CNC2C3CC4CC(C3)CC2C4)cc1 (stereo not given),-0.168% (inactive)
7,CCCOc1cc(C)c(S(=O)(=O)n2nnc3ccccc32)cc1C,2.16% (inactive)
8,Cc1ccc(C(=O)O/N=C(\N)c2ccccn2)cc1Cl,5.09% (inactive)
9,CC(C)Oc1ccc(CN2CCC2(C)C(=O)NCc2ccc(C(F)(F)F)cc2)cc1 (stereo not given),-5.75% (inactive)
10,Cc1cc2c(cc1C)NC1(C[C@H]3CCC(=O)N4CC[C@@H](C1)[C@@H]34)C(=NC(C)(C)CC(C)(C)C)N2 (stereo not given in full),1.8% (inactive)
11,O=C(CN1CCN(C(=O)c2ccco2)CC1)Nc1ccc(Cl)c(C(F)(F)F)c1,-0.549% (inactive)
12,O=C(NNS(=O)(=O)c1ccc(F)cc1)C1CCCCC1,-2.79% (inactive)
13,O=c1ccc2cc(S(=O)(=O)N3CCN(c4ccccc4)CC3)ccc2o1,-0.365% (inactive)
14,O=C(NC1CC2CCCC(C1)N2C(=O)N1CCCCC1)C1CCCCC1 (stereo not given),-2.68% (inactive)
15,O=C(NCCO)c1cccc(-c2cccc3nccn23)c1,-5% (inactive)
16,CC(=O)NC1(c2ccc(F)cc2)CCN(C(=O)c2c(F)cccc2F)CC1,-4.03% (inactive)
17,N#CC1(Nc2ccc3c4c(cccc24)CC3)CCCCC1,-1.77% (inactive)
18,CC(=O)c1c(N2CCN(c3ccc(F)cc3)CC2)nc(=S)n(-c2ccccc2)c1C,-6.73% (inactive)
19,Cc1cc(C)n2nc(C(=O)N3CCN(Cc4ccc5c(c4)OCO5)CC3)nc2n1,10.2% (inactive)
20,COc1ccc(NC(=O)C2=NNC(=O)CC2)cc1S(=O)(=O)N1CCCCC1,3.11% (inactive)
21,CO/N=C/c1cn(-c2ccc(Cl)cc2)nn1,-5.2% (inactive)
22,CC(=O)Nc1ccc(CNc2nc(NCCN(C)C)nc3cc(-c4ccccc4)sc23)cc1,-1.9% (inactive)
23,CCNC(=O)Nc1ccc(S(=O)(=O)Nc2cnc(C)nc2C)cc1,-5.47% (inactive)

row,Compound,activation
1,O=C(NCC1CCCO1)C1CCN(C2CCN(C(=O)C3CCCCC3)CC2)CC1 (stereo not given),0.237% (inactive)
2,Nc1cc2c(cc1Br)-c1ccc(F)cc1C2=O,0.435% (inactive)
3,CC(NCc1ccccc1OC1CCCC1)c1ccccc1 (stereo not given),-2.1% (inactive)
4,CN(C)CCNC(=O)c1ccc(-c2cn3c(-c4ccc(Oc5ccccc5)cc4)cnc3cn2)cc1,3.24% (inactive)
5,CCCC(=O)N1c2ccc(-c3csc(N)n3)cc2CC1C (stereo not given),2.86% (inactive)
6,COc1cccc(OCc2cc(C(=O)N3CCN(C(=O)c4ccco4)CC3)no2)c1,2.91% (inactive)
7,COC(=O)C1CC2=C(CC(C)(C)CC2=O)N(c2ccccc2)C1=O (stereo not given),-1.92% (inactive)
8,CN(C)C(=O)CCC(=O)N1CCCCC1C(=O)Nc1ccc(Oc2ccccc2F)cc1 (stereo not given),-8.59% (inactive)
9,O=C(CN(C(=O)CNC(=O)c1cccs1)c1cccc(F)c1)NC1CCCCC1,-1.63% (inactive)
10,O=C(CSc1nc2cccc(F)c2c(=O)n1-c1ccccc1)Nc1ccc2c(c1)CCC2,0.472% (inactive)
11,CCN1C(=O)C(=O)N(CC(=O)Nc2cc(C)ccc2C)C1=O,-2.03% (inactive)
12,O=C(CSc1ccsc1[N+](=O)[O-])N1CCCCC1,-4.54% (inactive)
13,COc1ccc(C(C)(O)c2nc(-c3ccc(C)c(C)c3)cs2)cc1 (stereo not given),0.66% (inactive)
14,CC(C)(O)C#Cc1ccc(CNC[C@H]2O[C@@H](n3cnc4c(=O)[nH]c(N)nc43)[C@H](O)[C@@H]2O)s1,-5.21% (inactive)
15,CCCC(=O)N1CCC1(C)C(=O)NS(=O)(=O)c1ccc(Cl)cc1 (stereo not given),-2.87% (inactive)
16,O=[N+]([O-])c1ccc(CN2CC(N3CC=CC3)CS2(=O)=O)cc1 (stereo not given),-1.85% (inactive)
17,CC1CCN(c2nc3c(c(=O)[nH]c(=O)n3C)n2CCCc2ccccc2)CC1,1.37% (inactive)
18,CCCCN(Cc1ccccc1)C(=O)C1CCN(Cc2sccc2C)CC1,-2.44% (inactive)
19,CCOC1=C2CN(S(=O)(=O)c3ccc(C)cc3)[C@H](c3cccs3)C[C@H]2[C@H]2C(=O)N(c3ccccc3)C(=O)[C@H]2C1,-3.55% (inactive)
20,CCCCCN(C(=O)NC(=O)Nc1cccc(C)c1C)S(C)(=O)=O,-5.29% (inactive)
21,C[C@H](OC(=O)n1ccnc1)[C@@H]1O[C@@]2(C)CCC[C@@H]1O2,-0.3% (inactive)
